This is an account of results in PubChem BioAssay AID1209 (Sanford-Burnham Center for Chemical Genomics, 2008).

As usually defined, the inhibition is the change of the read-out against control, counted positive when it falls.

The campaign covered roughly 190,000 compounds. About 810 (0.43%) were called active. No stated cut-off is given here; in the data, active means inhibition above about 50%; inactive means the rest. For the sample, actives were picked, then their nearest neighbours and some compounds at random.

In this assay the target is Mannose-6-phosphate isomerase (Homo sapiens) (UniProt P34949). The assay can be described thus: inhibitors of human PMI, primary screen, biochemical, fluorescence intensity, coupled assay (AID 1209).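 Further: plate controls were DMSO vehicle for no effect and wells lacking substrate for full effect.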 The conditions noted are these: purified PMI enzyme, at 20 µM, hits give high values.
Sequence of Mannose-6-phosphate isomerase (Homo sapiens) (P34949 whole entry, looked up): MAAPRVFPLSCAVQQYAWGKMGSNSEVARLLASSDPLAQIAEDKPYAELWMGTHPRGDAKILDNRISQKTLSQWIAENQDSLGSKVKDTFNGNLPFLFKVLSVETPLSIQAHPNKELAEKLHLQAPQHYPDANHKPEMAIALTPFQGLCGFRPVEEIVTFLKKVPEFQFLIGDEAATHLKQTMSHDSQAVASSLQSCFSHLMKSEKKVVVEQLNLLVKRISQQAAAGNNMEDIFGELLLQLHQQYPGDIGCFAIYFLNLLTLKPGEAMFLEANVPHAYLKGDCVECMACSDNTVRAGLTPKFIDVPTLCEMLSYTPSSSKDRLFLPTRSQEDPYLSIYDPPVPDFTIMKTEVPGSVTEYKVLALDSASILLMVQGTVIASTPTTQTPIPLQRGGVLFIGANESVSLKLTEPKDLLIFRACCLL
Turning to `COc1cccc(-c2ccc(SCC(=O)NCCc3ccccc3)nn2)c1`, the inhibition is 1.9% (inactive).
The same measure for `N#CCc1c(C#N)c(N)nc(N2CCN(c3ccc(F)cc3)CC2)c1C#N`: 2.2% (inactive); for `Cc1c(Br)c([N+](=O)[O-])nn1CC(=O)Nc1ccccn1`: 7.8% (inactive).
The value for `Cc1cc(Cl)ccc1N=Cc1c(O)n(C)c(=O)n(C)c1=O` was 9.5% (inactive).
The value for `C/C(=N\NC(=O)CCc1c[nH]c2ccccc12)c1ccc([N+](=O)[O-])cc1` was 7.7% (inactive).
With `CCCN(CC1CC1)c1nc(N)c2c(N)nc(OC)cc2c1C#N`, the inhibition was 47.8% (inactive).
On to `O=[N+]([O-])c1cc(CN2CCCC2)c2cccnc2c1O`, for which the inhibition was 5% (inactive).
Regarding `S=C(Nc1ccccc1)N1CCN(C(=S)c2ccccc2)CC1`, the inhibition is 13.6% (inactive).
As to `Cc1ccc(NCc2ccc(O)c3ncccc23)cc1`, the inhibition was 50.8% (active).
In the case of `CCC1(C)SC(N)=NN1C(C)=O` (centres undefined), the inhibition is 7.1% (inactive).
As to `O=C(CSc1nc2c(sc3ccccc32)c(=O)n1Cc1ccccc1)NCC1CCCO1` (centres undefined), the inhibition is 15.3% (inactive).
Take `Cc1ccc(/C=C2\SC(=S)N(Cc3ccccc3)C2=O)o1`: the inhibition was 18.3% (inactive).
Consider `O=C(Nc1nc(-c2ccccn2)cs1)C1COc2ccccc2O1` (centres undefined), for which the inhibition was -2.1% (inactive).
The same measure for `COc1ccc(/C=N/NC(=S)SC)cc1OC`: 12.8% (inactive).
For the compound `COc1ccc(C(O)c2nccn2Cc2ccccc2)cc1OC` (centres undefined), the inhibition was 9.1% (inactive).
As to `CCCNC(=S)Nc1ccc2nc(-c3ccccn3)c(-c3ccccn3)nc2c1`, the inhibition is 26.5% (inactive).
For `CN(C)/C=C1\Oc2ccc3ccccc3c2C1=O`, the inhibition was 86.5% (active).
The value for `Cc1ccc(Cl)cc1N1CCN(C(=O)CN2C(=O)c3cccc4cccc2c34)CC1` was 12.6% (inactive); that for `Cc1ccc(NC(=O)CSc2nnc(C)c(=O)n2N)c(C)c1` was 76.6% (active); that for `CCOC(=O)C1=C(N)Oc2cc(C)n(C)c(=O)c2C1c1ccncc1` (centres undefined) was 10% (inactive).
Take `O=S(=O)(NCCNS(=O)(=O)c1cccs1)c1cccs1`: the inhibition was -15.3% (inactive).
Take `CCCn1c(CNC(=O)c2ccccc2)nc2ccccc21`: the inhibition was 0.8% (inactive).
The same measure for `COc1ccccc1OCCOCCOc1ccc(C)cc1Br`: 11.4% (inactive); for `O=C(NCc1ccco1)c1ccccc1-c1ccc(C(F)(F)F)cc1`: 4.9% (inactive).
The value for `Cc1ccc(-c2nc(N)sc2C)cc1` was -11% (inactive).
Regarding `O=C(CCc1ccc(Oc2cc([N+](=O)[O-])cc([N+](=O)[O-])c2)cc1)N1CCCCCC1`, the inhibition is 5.7% (inactive).
As to `COc1cccc(CNC(=O)C(c2ccc(Cl)cc2)C(C)C)c1` (centres undefined), the inhibition is 10.2% (inactive).
With `C#CCOCCOCCOCCNc1nc(N2CCN(C(=O)C([C@@H](C)CC)n3cc(C(N)Cc4ccc(O)cc4)nn3)CC2)nc(N2CCN(C(=O)[C@H](CCC(=O)O)n3cc(C(N)CC(C)C)nn3)CC2)n1` (some centres undefined), the inhibition is -18.6% (inactive).
Turning to `COc1cc(C)nc(N2CCC(C(N)=O)CC2)n1`, the inhibition is -2.7% (inactive).
